# DT40 TDP1 CPT – qHTS for Inhibitors of human tyrosyl-DNA phosphodiesterase 1 (TDP1): qHTS in cells in presence of CPT | chicken DT40 Tdp1-/-;hTDP1 cells + 20 nM CPT, ATP luminescence, 48 h | Potency, µM (highest dose often 46.2 µM), for inactives: top-dose activity change, negative = growth inhibition, actives largely listed as inhibitors | actives 12% (n = 420,000) | AID 686979, 2013; further: potency means the concentration at half of the fitted maximal effect; on the % scale 0 is the no-effect control and ±100 the full control effect; nearly all actives have a fitted effect of over 55% in size
#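 Cell growth measured by CellTiter-Glo luminescence after a minimum 48 h, 37 C compound exposure with 20 nM CPT in Tdp1-knockout DT40 cells stably expressing hTDP1, seeded 400/well; qHTS titration format.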
# MCF10A rerep – A quantitative high throughput screen for small molecules that induce DNA re-replication in MCF 10a normal breast cells | MCF 10A DNA re-replication, Hoechst nuclear intensity, 48 h | Potency, µM (top dose mostly 46.1 µM), for inactives: at the top dose activity, positive = re-replication, hits mostly activators | actives 2.9% (n = 350,000); further: potency means the concentration at half of the fitted maximal effect; % of control where 0% means no effect; nearly all actives have a fitted effect of over 50% in size
# TDP1 cell noCPT – qHTS for Inhibitors of human tyrosyl-DNA phosphodiesterase 1 (TDP1): qHTS in cells in absence of CPT | DT40 Tdp1-/- hTDP1 cells, no CPT, ATP luminescence, 48 h | Potency, µM (titrated, usually from 46.2 µM), for the others: at the top dose activity change, negative = growth inhibition, usual class: inhibitors | actives 15% (n = 420,000) | AID 686978, 2013; further: potency means the concentration at half of the fitted maximal effect; on the % scale 0 is the no-effect control and ±100 the full control effect; nearly all actives have a fitted effect of over 55% in size
#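 Luminescent ATP content (CellTiter-Glo) served as the growth readout. Knockout chicken DT40 cells expressing human TDP1 were exposed to compounds without camptothecin for a minimum 48 hr at 37 °C.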
# Chronic BCR inh – qHTS Assay to Find Inhibitors of Chronic Active B-Cell Receptor Signaling | actives 0.05% (n = 340,000) | ABC-DLBCL IkBa-CBG/CBR reporter, luminescence ratio, 4 h | Potency, µM (series often up to 46.1 µM), for inactives: top-dose activity change, negative = inhibition, actives largely listed as inhibitors; active means well fitted inhibition curve with a large enough effect in the signal ratio, with a control signal flat, not every such curve was filed as active; inconclusive means small, poorly fitted or top-dose-only effect, or effect the other way, or a change in a side signal; the % refers to the signal ratio;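 further: potency means the concentration at half of the fitted maximal effect; plate controls were basal doxycycline-induced cells for no effect and cells given 10 µM MG132 for full effect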
#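 Concentration-response series (up to 46 uM) were applied to TMD8 dual-reporter cells for 4 h at 37C with doxycycline. Green/red ratio, after filter-overlap correction, defined %Activity; red signal alone was normalised to basal cells and zero luminescence.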
# IL1B secr inh – qHTS for Inhibitors of Inflammasome Signaling: IL-1-beta AlphaLISA Primary Screen; activity change, % at 57.5 µM; AID 743279, 2014; actives 4.7% (n = 360,000); THP-1 LPS/ATP IL-1B secretion, AlphaLISA, 16 h; active compounds read low; in the data active means activity change below about -50%; inconclusive means mostly about -30% to -49%; further: on the % scale 0 is the no-effect control and ±100 the full control effect
#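 Secreted IL-1B measured by AlphaLISA bead assay after 16 h compound exposure of THP-1 cells; compounds (final up to 57.5 uM) added 1 h before LPS (250 ng/mL) and ATP (1.25 mM) stimulation; lower signal means less secretion.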
# SW480 rerep – A quantitative high throughput screen for small molecules that induce DNA re-replication in SW480 colon adenocarcinoma cells | SW480 DNA re-replication, Hoechst DNA content imaging, 48 h | Potency, µM (top dose mostly 46.1 µM), without a hit: at the top dose re-replication activation, usual class: activators | actives 1.8% (n = 340,000) | AID 624297, 2012; further: potency means the concentration at half of the fitted maximal effect; % of control where 0% means no effect; nearly all actives have a fitted effect of over 55% in size
#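 Readout is total intensity of Hoechst-stained nuclei, excited at 405 nm and collected at 500-530 nm. Compound treatment lasted 48 hr at 37 C in 5% CO2 before staining.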
# Numbers without * were called inactive; u = inconclusive; x = not tested or not shown; ! = a repeat was not active; [ ] = dose if it differs, or a comment. Hits are enriched below; roughly 19% of the tested compounds scored in any of these assays. Unless noted, the call rests on the fitted dose curve; in most records, active means well fitted curve in the direction sought with a large enough effect; inconclusive means small, poorly fitted or top-dose-only effect, or another doubt; inactive means no such curve, though single readings can be large; an effect the other way counts as inactive or inconclusive.
SMILES,DT40 TDP1 CPT,MCF10A rerep,TDP1 cell noCPT,Chronic BCR inh,IL1B secr inh,SW480 rerep
COc1cccc2[nH]c3c(N4CCc5ccccc5C4)ncnc3c12,u,u,21µM*,u,u,-2%
CC(O)(COc1ccccc1)c1ccc2c(c1)CN(Cc1ccccn1)CCO2 (configuration not stated),-1%[9.04 µM],x,-20%,x,x,x
O=C(O)CC1c2ccccc2CCN1S(=O)(=O)c1ccc(F)cc1 (configuration not stated),6%,-2%,-19%,3%,18,-16%
N=c1c(S(=O)(=O)c2ccc(Cl)cc2)cc2c(=O)n3ccccc3nc2n1CC1CCCO1 (configuration not stated),-18%,u,-19%,-3%,8,-2%
COCCN=C1Sc2nc3ccc(C)cc3cc2CN1Cc1cccs1,u,-3%,21µM*,4%,-87*,3%
O=C(CSc1nncn1-c1cccnc1)Nc1cccc(C(F)(F)F)c1,4%,0%,u,0%,-17,-1%
CC1=NN(C(N)=S)C(=O)C1N=Nc1ccc(Br)cc1 (configuration not stated),21µM*,13%,u,u,1,-3%
Cc1ccc(S(=O)(=O)NCCC(=O)Nc2ccncc2)cc1C,u,12%,u,16%,-1,0.65µM*
C#CCOCCOCCOCCNc1nc(N2CCN(C(=O)CCCCCCCCCCNC(=O)[C@H](CCC(=O)O)n3cc(CCCCCN)nn3)CC2)nc(N2CCN(C(=O)CCCCCCCCCCNC(=O)[C@@H]([C@H](C)O)n3cc(C)nn3)CC2)n1,-2%,33%,-5%,-9%,u,1%
Cc1ccc(CN2C[C@H](Sc3ccccn3)C[C@H]2C(=O)Nc2ccc3sc(C)nc3c2)c(C)c1,20%[9.04 µM],x,-16%,x,x,x
COc1cccc(C(=O)N2CCN(c3ccccn3)CC2)c1,-15%,u,-3%,4%,-3,-5%
Cc1cccc(NC(=O)c2nc[nH]c2C(=O)Nc2cc(Br)ccc2F)c1,13µM*,x,8.2µM*,x,-12,x
CCOc1c(Br)cc(CNC2CCCCCCC2)cc1OC,21µM*,10µM*,15µM*,6%,-94*,u
CCOc1ccc(S(=O)(=O)N(CC)CC)cc1NC(=O)CSCc1c(C)noc1C,u,-1%,u,0%,-26,4%
CC(=O)OCC(=O)[C@@]12OC3(CCCC3)O[C@@H]1C[C@H]1[C@@H]3CCC4=CC(=O)C=C[C@]4(C)[C@@]3(F)[C@@H](O)C[C@@]12C,2.3µM*!,u,4.6µM*,u,0,0.26µM*!
Cc1c(C(=O)NCc2cccnc2)oc2ccc(S(=O)(=O)N3CCCCC3)cc12,10µM*,-2%,14µM*,-6%,-5,4%
Cn1c(/C(C#N)=C(\O)COc2ccc3ccccc3c2)nc2ccccc21,u,u,26µM*,0%,12,0%[9.22 µM]
Cc1nc2ccccc2nc1-c1csc(-c2ccccc2)n1,13µM*,x,11µM*,x,x,x
COc1ccc(CN(C)C[C@H]2OCCCC[C@@H](C)Oc3ccc(NS(C)(=O)=O)cc3C(=O)N([C@H](C)CO)C[C@@H]2C)cc1,-2%,x,-2%,x,0,x
CC(C)(C)NNC(=S)Nc1cccc(F)c1,u,u,15µM*,u,x,14%
CCn1cc(C(=O)NCCCN2CCCC(C)C2)c(=O)c2cc(S(=O)(=O)N3CCc4ccccc4C3)ccc21 (configuration not stated),23µM*,3%,u,-3%,-104*,10%
Cc1ccc(NC(=S)NNC(=O)C2CC2c2ccc(C)cc2)cc1 (configuration not stated),2%,8%,-16%,-5%,-2,39%
Cc1ccc(CNC(=O)CNC(=O)c2ccc(C(C)(C)C)cc2)n1C,u,u,u,-3%,19,-20%
Cc1cc(C(=O)COC(=O)c2cccc(S(=O)(=O)N(C)C)c2)c(C)n1CC1CCCO1 (configuration not stated),16µM*,8%,u,-3%,10,-1%
CCN1C(=O)C(O)(c2c[nH]c3ccccc23)c2cc(Br)ccc21 (configuration not stated),-10%,x,u,x,x,x
SMILES,DT40 TDP1 CPT,MCF10A rerep,TDP1 cell noCPT,Chronic BCR inh,IL1B secr inh,SW480 rerep
CCc1nc2ccc(C(=O)NCc3ccccc3OC)cn2c1N(CC)CCOC,16µM*,x,16µM*,x,-11,x
COc1ccc(F)cc1C(=O)C1CCCN(C(=O)C2=C(C)OCCO2)C1 (configuration not stated),-28%,19%,-17%,5%,0,-17%
COC(=O)C[C@@H]1CC[C@H](NC(=O)Nc2ccc(F)cc2)[C@@H](CO)O1,4%,x,14%,x,7,x
Cc1nn(-c2ccccc2)c(Cl)c1CN(C(=O)CCl)c1ccc(Cl)cc1,7.3µM*,u,6.5µM*,u,-113*,3.3µM*
CSc1nc(N)nc2c1ncn2Cc1ccccc1,u,-15%,u,x,21,3%
CCOc1cc(C2CC(=O)Nc3c2c(=O)nc(SCc2cccc(Cl)c2)n3C)ccc1O (configuration not stated),u,x,8.2µM*,x,x,x
Cc1oc(-c2cccc(Cl)c2)nc1Cn1c(SCc2ccccc2F)nc2ccncc21,16µM*,x,23µM*,x,x,x
CCc1nn(CC(=O)NCc2ccc(OC)c(OC)c2)c(=O)c2cc3sc(C)cc3n12,u,x,-2%,x,x,x
Cc1ccc(C(=O)N2CCCCC2)cc1S(=O)(=O)N1CCOCC1,-5%,5%,2%,0%,0,-10%
CCOc1cccc2sc(=NC(=O)CCS(=O)(=O)c3ccccc3)n(CC)c12,u,16%,12µM*,4%,7,-6%
CCCCOc1ccccc1C1NC(=O)CCC1[N+](=O)[O-] (configuration not stated),1%,-19%,-13%,u,25,-3%
O=C(C1CC(=O)N(C2CCCCC2)C1)N1CCN(c2cccc(C(F)(F)F)c2)CC1 (configuration not stated),16µM*,u,u,4%,-5,-1%
CC1CC1C(=O)Nc1nc(-c2ccccc2)cs1 (configuration not stated),5.2µM*,7%,5.8µM*,u,9,0%

# Screening results from PubChem BioAssay.
